“And” between values parts separate entries of the source, which are not always exact repeats. Equal entries are not always repeated. The panel holds about 83,000 compounds, 20% with a hit somewhere; the sample as a whole holds those more often.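 Compound tested at a single concentration for 48 hours in 96-well plates; a percent growth value below 10 was scored as active.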 The source made the active and inactive calls.

The subject of the assay is MDA-MB-468 breast. The assay is described as follows: NCI-60 one-dose screen, 48 h (100 = growth as untreated, 0 = no growth, -100 = all killed). The note with it: 10 µM unless noted.
With `CC(=O)O.[In]`, the growth is 101% (inactive).
`O=C1c2cccnc2-c2ncccc21`: the growth is 100% [100 µM] (inactive).
The figure for `CC(C)CCC[C@@H](C)C1CCC2C3CCC4=C/C(=N/OCCN(C)C)CC[C@]4(C)C3CC[C@@]21C` (stereo not given in full) is 87.3% (inactive); for `O=C1Nc2cc(Cl)ccc2/C1=C\c1c(-c2ccc(F)cc2)nc2ccccn12` it is -7.93% (active).
In the case of `Cc1onc(-c2ccccc2)c1C(=O)N/N=C/c1cc(Cl)cc(Cl)c1O`, the growth was 24.7% (inactive).
The figure for `NC(=S)N/N=C/c1ccc(Cl)cc1` is 97.3% (inactive); for `O=C(N/N=C/c1ccccc1)C(Oc1ccccc1)c1ccccc1` (stereo not given) it is 80.2% (inactive); for `O=c1cc(C(F)(F)F)[nH]c(=S)[nH]1` it is 110% (inactive).
Next, `CCN(CC)CCCCCCCCNc1c2ccc(Cl)cc2nc2ccc(OC)cc12`: -93.2% (active); `NC(=O)C(O)(c1ccccc1)c1ccccc1`: 95.1% (inactive); `NS(=O)(=O)c1ccc(Nc2nc(N/N=C/c3c[nH]c4ccccc34)nc(Nc3ccccc3)n2)cc1`: 52.7% (inactive).
Next, `COC(=O)/C=C/c1cc(OC(C)=O)c2c(c1)C(C(=O)OC)C(c1ccc(OC(C)=O)c(OC(C)=O)c1)O2` (stereo not given): 35.8% (inactive); `CN1CCN(c2nc3scc(-c4ccccc4)c3c(=O)[nH]2)CC1`: 98.1% (inactive); `CCc1ccc(C2=NN(c3ccc(S(C)(=O)=O)cc3)C(=O)CC2)cc1`: 50.7% (inactive).
Turning to `Cc1cc(N/N=C/c2nc(-c3ccc(Cl)cc3)oc2C)c2cc(Cl)ccc2n1`, the growth was -47.4% (active).
The figure for `COc1ccc(C2Nc3c(c(C(C)(C)C)nn3-c3ccccc3)C(=O)CS2)cc1` (stereo not given) is 112% (inactive).
The figure for `COC1=CC2C=C(C3N(c4ccccc4)NC(=O)[C@@H]4CCCN34)C(=O)NC2C=C1` (stereo not given in full) is 114% (inactive); for `CN(CCNCc1ccccn1)CCNCc1ccccn1` it is -15.6% (active).
`C/C(=C\CCc1ccoc1)CC/C=C(\C)CCCC1COC(=O)C1` (stereo not given): the growth is 97.4% (inactive).
Next, `COc1ccc(C(=O)/C=C/c2cc(-c3ccc(OC)c(OC)c3)n[nH]2)cc1OC`: -71.6% (active).
Consider `CC(=O)Nc1ccccc1-c1n[nH]c(=O)[nH]c1=O`, for which the growth was 102% (inactive).
Next, `Fc1ccc(-c2cc3nc(C(Cl)Cl)nc(-c4ccccc4)n3n2)cc1`: -59.1% (active); `O=C1C=CC(=O)N1c1cccc2c1CCCC2`: 95.1% (inactive); `COc1ccc(/C(C#N)=C/c2ccccn2)cc1`: 89% (inactive) and 82% (inactive).
The figure for `c1cc2c(ccc3[nH]c(-c4ccc5[nH]ncc5c4)c4c(c32)CCCC4)n1` is 76.7% (inactive).
Regarding `COc1ccc2c(c1)oc1c3[nH]c4ccccc4c3c3c(c21)C(=O)N(O)C3=O`, the growth was -17.7% (active).
As for `CN1CCN(CCNc2nc(-c3cccc(NS(=O)(=O)c4cccc5c(N(C)C)cccc45)c3)cs2)CC1`, the growth is 42.9% (inactive).
The figure for `Cc1c(C(N)=O)sc2c1c(=O)n(Cc1ccccc1)c1nnc(S(=O)(=O)CC(=O)Nc3ccc(Cl)cc3)n21` is 33.2% (inactive); for `CCCCc1ccc(NS(=O)(=O)c2cc3c4c(c2)CCN4C(=O)CC3)cc1` it is -25.9% (active); for `CC(=O)Nc1nc(N)nc(NC(C)=O)c1N=O` it is 118% (inactive).
Consider `Cc1ccc(S(=O)(=O)Nc2sccc2-c2nc(-c3ccccc3)no2)cc1`, for which the growth was 97.7% (inactive).
The figure for `Cn1c(-c2ccccc2)c(/C=C/C2=[N+](C)c3ccccc3C2(C)C)c2ccccc21` is -16.5% (active); for `CC12O[C@H](C[C@@H](OC(=O)CCC(=O)O)[C@H]1O)n1c3ccccc3c3c4c(c5c6ccccc6n2c5c31)C(=O)NC4=O` it is 25.9% (inactive).
Regarding `O=S(=O)(NCCNc1nccc(-c2c(-c3ccc(F)c(O)c3)nc3occn23)n1)c1ccccc1`, the growth was 59.6% (inactive).
For `N/C(=N\C(N)=N\c1nc2ccccc2s1)c1ccnc(Br)c1`, the growth was 96.6% (inactive).
Regarding `O=C(O)c1ccc2c(c1)C(=O)c1ccccc1C2=O`, the growth was -2.97% (active).
Regarding `O=C1Nc2ccccc2/C1=C\c1c(-c2ccc(F)cc2)nc2ccccn12`, the growth was 40.8% (inactive).
Take `O=C(O)CCCc1ccccc1`: the growth is 109% (inactive).
The figure for `NC(N)=N/N=C/c1ccccc1` is 94.2% (inactive).
On to `NC(=O)N/N=C\c1ccco1`, for which the growth was 119% (inactive).

The values above are taken from PubChem BioAssay (NCI).
